Among all 48,000 compounds or so, about 13,000 (27%) showed an effect of 50% or more. The list shows a part of the results.
Test system: Wolbachia pipientis
Assay: Anti-Wolbachia Cell-Based Screen
Format: functional
Set-up: scale not given: in the data most compounds retested in dose-response had high values
Details: 5 µM

Row | Structure (SMILES) | Percent Effect [%]
1 | Cc1cnn(CC(C)NCC(=O)NC2CCOCC2)c1 (centres undefined) | 1.556
2 | CC(C)NC1CC2(CCNCC2)c2cc(F)ccc21.Cl.Cl (centres undefined) | 1.689
3 | CN1CCN2C(=O)N(c3ccccc3)C[C@H]2C1 | 3.165
4 | Cc1nc(C)c(C)c(N2CCC3(CCN(C)C3)C2)n1 (centres undefined) | -3
5 | O=C(N1CCCC1)N1C[C@H]2CC[C@@H]1CN(Cc1ccncc1)C2 | 3.012
6 | CC(Cc1c(F)cccc1F)NC(=O)NCc1ncnn1C (centres undefined) | 1.27
7 | Cc1cc(CN2CC[C@]3(C[C@@H](OCC(=O)N(C)C)CO3)C2)no1.O=C(O)C(F)(F)F | 25.8
8 | O=C(O)C(F)(F)F.O=C(O)C(F)(F)F.O=C1CC2(CCN(Cc3ccncc3)C2)CN1c1cccc(F)c1 (centres undefined) | 10.56
9 | NC(=O)CC1CC2(CCNCC2)c2cc(F)ccc21.O=C(O)C(F)(F)F (centres undefined) | 111.2
10 | Cn1cc(CN2C[C@@H]3OCCN(c4ncccn4)[C@@H]3C2)cn1.O=C(O)C(F)(F)F.O=C(O)C(F)(F)F | 9.697
11 | CC(C)NC(=O)N1CCOC2(CNC2)C1 | 2.797
12 | Fc1cnc(N2CCO[C@H]3CN(CC4CCOC4)C[C@H]32)nc1 (some centres undefined) | 71.68
13 | OC[C@@H]1CN2CCN(c3ccccn3)C[C@@H]2[C@H]1c1ccccc1 | 91.03
14 | Cc1cc(CN2C[C@@H]3CN(C(=O)c4ccco4)CCO[C@@H]3C2)no1.O=C(O)C(F)(F)F | -7.73
15 | Cc1nc(C2CCCN(C(C)C)C2)sc1Br (centres undefined) | 117
16 | CCS(=O)(=O)N1CCc2c(CN3CCOCC3)cncc2C1.Cl.Cl | 105.6
17 | Cc1cc(CN2CC[C@H]3OCC[C@@]3(C(=O)N3CCOCC3)C2)no1 | 107.8
18 | COc1ccc2c(ccn2CCN)c1 | -4.94
19 | O=C(N[C@H]1CN2CCC1CC2)c1cc(Cn2cnc3ccccc32)[nH]n1 | -21.06
20 | Cn1nc(-c2cccs2)cc1[C@H]1CN2CC[C@H]1C[C@@H]2CN | -6.528
21 | Cn1cc(CN2C[C@H]3CN(c4cncnc4)C(=O)[C@H]3C2)cn1.O=C(O)C(F)(F)F | -0.6359
22 | O=C(O)C(F)(F)F.O=C(O)C(F)(F)F.c1cc(CN2C[C@@H]3COC[C@]3(COCC3CC3)C2)ccn1 | 8.652
23 | Cc1csc(C2(NCC(O)COC(C)C)CCCC2)n1 (centres undefined) | -1.656

Row | Structure (SMILES) | Percent Effect [%]
24 | CC(Cn1cncn1)NCCN1CCc2ccccc21 (centres undefined) | 1.288
25 | CN(C)CCN(C)C[C@H]1CN2CC[C@H]1C[C@@H]2CNC(=O)Nc1ccsc1 | 9.133
26 | Cc1ccc2c(c1)C1(CCNCC1)CC2NCCO.Cl.Cl (centres undefined) | 90.17
27 | CC[C@H]1CN2CC[C@H]1C[C@@H]2CNC(=O)NC1CCCCC1 | -4.604
28 | C[C@@H]1CN(C2CCOC2)C[C@]12CCN(c1cccnc1)C2=O.O=C(O)C(F)(F)F.O=C(O)C(F)(F)F (some centres undefined) | 8.884
29 | Cc1ccc(N2C[C@@H]3OCCN(CC4CC4)[C@@H]3C2)nn1.O=C(O)C(F)(F)F | 101.4
30 | O=C1Nc2ccccc2C12CCCN(Cc1ccncc1)C2 (centres undefined) | -10.97
31 | CN1CCN(S(=O)(=O)c2cccc(F)c2)Cc2cccnc21.O=C(O)C(F)(F)F | 100.3
32 | Cc1nc(O)cc(CNC(=O)CC[C@@H]2CCCN3CCCC[C@H]23)n1 | -12.46
33 | Cl.O=C(N1CCOCC1)N1CCC2(CCNC2)C1 (centres undefined) | -12.19
34 | Cc1nc(CN2C[C@@H]3CN(C(=O)Cc4ccccn4)C[C@@H]3C2)cs1.O=C(O)C(F)(F)F.O=C(O)C(F)(F)F | 107.4
35 | Cn1cc(CN2CC[C@]3(C[C@H](Oc4ccccn4)CO3)C2)cn1.O=C(O)C(F)(F)F.O=C(O)C(F)(F)F | 102.3
36 | O=C(O)C(F)(F)F.O=C(O)C(F)(F)F.c1cncc(OC[C@@]23CCC[C@@H]2CN(CC2CCOCC2)C3)c1 | 108.6
37 | CN(C)[C@@H]1CN(C(=O)Cc2ccccc2)[C@@H]2CCCO[C@H]12.O=C(O)C(F)(F)F | 100.5
38 | Cc1cccc(CN2C[C@H]3CC[C@@H]2CN(Cc2[nH]cnc2C)C3)n1 | -2.11
39 | Cc1n[nH]c2c1C(c1cnn(C)c1)SCC(=O)N2 (centres undefined) | 12.5
40 | NC1(c2nc(-c3ccccc3)cc(=O)[nH]2)CCCCC1 | -11.2
41 | O=C(O)C(F)(F)F.O=C(O)C(F)(F)F.O=C(O)C(F)(F)F.c1ccc(CN2CCO[C@H]3[C@H](OCCN4CCCC4)CC[C@@H]32)nc1 | -22.42
42 | Cn1cc(CN2CC[C@@H]3[C@@H]2CCN3C(=O)Cc2cccc(F)c2)cn1.O=C(O)C(F)(F)F | -1.291
43 | c1ccc(C(Cn2cnnc2)N2CCOCC2)nc1 (centres undefined) | 9.343
44 | Cc1ccc2c(c1)C1(CCNCC1)CC2NC1CC1.Cl.Cl (centres undefined) | 133.8
45 | CN1CCC2(Cc3ccccc3NC2=O)C1 (centres undefined) | -15.76
46 | COCCN1CCC2(C1)CN(c1ncccn1)C2.O=C(O)C(F)(F)F | -10.62

Row | Structure (SMILES) | Percent Effect [%]
47 | O=C1NC[C@H]2CN(Cc3ccccn3)CCN12 | -1.346
48 | CN(C)[C@@H]1CN(C(=O)Cc2ccc(F)cc2)[C@@H]2CCCO[C@H]12.O=C(O)C(F)(F)F | 85.9
49 | Cl.FC(F)CNc1cnc(C2CCNCC2)cn1 | 73.95
50 | COc1nc(N2CCNCC2)ncc1Br | -8.9
51 | O=C(C1CC1)N1CCC2(CC1)CNCCO2 | 0.5147
52 | CC(=O)c1cc(C(=O)N2CC[C@@H]3CC[C@H](C2)N3C)c(=O)[nH]c1C | -5.325
53 | O=C(O)C(F)(F)F.O=C(O)C(F)(F)F.c1ccc(OC[C@]23COC[C@H]2CN(C2CCOCC2)C3)nc1 | 115.9
54 | Cc1cnc(N2CC[C@H]3[C@H](C[C@@H](CN(C)C)N3C)C2)nc1.O=C(O)C(F)(F)F.O=C(O)C(F)(F)F.O=C(O)C(F)(F)F | -11.75
55 | Cn1cc(C2SCC(=O)Nc3c2cnn3C(C)(C)C)cn1 (centres undefined) | 109.1
56 | O=C(C1CCCC1)N1C[C@@H]2CCNC[C@@H]21 | -32.69
57 | O=C(NCC1CC1)[C@H]1C[C@@H]2[C@@H](C1)OCCN2Cc1cccnc1.O=C(O)C(F)(F)F.O=C(O)C(F)(F)F | 13.71
58 | O=C(NCCc1ccncc1)[C@H]1CC[C@@H]2[C@@H](CCN2C2CCC2)O1 | -5.975
59 | O=C(Cc1ccccn1)N1C[C@H]2CN(Cc3ccccn3)C[C@H]2C1 | 97.89
60 | COC(=O)c1ccc(C2SCC(=O)Nc3ccsc32)cc1 (centres undefined) | -2.415
61 | CN(C)[C@@H]1CN(Cc2cnn(C)c2)[C@@H]2COC[C@H]12.O=C(O)C(F)(F)F.O=C(O)C(F)(F)F.O=C(O)C(F)(F)F | -10.13
62 | O=C1[C@@H]2CCN(C3CCC3)C[C@@H]2OCCN1Cc1ccncc1 | -0.008003
63 | O=C(NCc1ccccn1)[C@@]12CCO[C@@H]1CCN(C1CCCC1)C2.O=C(O)C(F)(F)F.O=C(O)C(F)(F)F | 86.28
64 | CCn1ccnc1CN1CCN(C(C)C)CC1C (centres undefined) | -27.31
65 | CN1CCC2(COCc3cnc(-c4ccccc4)nc32)C1.O=C(O)C(F)(F)F (centres undefined) | 9.461
66 | CN1CCN([C@@H]2CN(C(=O)Cc3ccsc3)[C@@H]3CCCO[C@H]23)CC1.O=C(O)C(F)(F)F.O=C(O)C(F)(F)F | -4.372
67 | O=C(CSc1ccccn1)N1CCN(CCO)[C@@H]2CS(=O)(=O)C[C@@H]21 | -2.402
68 | Cc1ccnc(NCCNC(=O)C2CC3(CCNCC3)CN2C)c1 (centres undefined) | 2.033
69 | OC[C@@H]1[C@@H](c2ccccc2)CN2CCN(c3ccccn3)C[C@H]12 | 121.4

Row | Structure (SMILES) | Percent Effect [%]
70 | COCCN1CCC2(COCc3cnc(-c4ccccc4)nc32)C1.O=C(O)C(F)(F)F (centres undefined) | 89.12
71 | O=C(Cc1ccncc1)N1C[C@H]2CC[C@@H]1CN(Cc1cccnc1)C2 | -14.3
72 | COc1cccc(CC(=O)N2CCCSCC2CN2CCCC2)c1 (centres undefined) | 23.31
73 | Cl.O=C(NCC(F)(F)F)C1=NOC2(CCCNC2)C1 (centres undefined) | 8.664
74 | Cc1cc(C)c(CNCC(O)c2ccc(F)c(F)c2)c(C)c1.Cl (centres undefined) | 6.678
75 | COC(=O)c1ccc(C2SCC(=O)Nc3c2cnn3C(C)(C)C)cc1 (centres undefined) | 111.9
76 | COCCO[C@H]1COCCN(C2CCN(C)CC2)C1 | -1.205
77 | CC(C)N1CCCC(Cc2nccnc2Cl)C1 (centres undefined) | 102.4
78 | COCCN1CC=C(c2cccc(OC)c2)CC1 | -4.022
79 | CN(C)C(=O)CN1CCCC12CCCN(c1ncc(F)cn1)C2.O=C(O)C(F)(F)F (centres undefined) | 0.08141
80 | O=C(O)C(F)(F)F.O=C(O)C(F)(F)F.c1ccc(CO[C@@H]2C[C@H]3CN(c4ncccn4)CCN3C2)nc1 | -5.237
81 | CCc1ccc2ncn(Cc3ncc[nH]3)c(=O)c2c1 | 108.2
82 | Cl.O=C(Nc1ccccc1)C1=NOC2(CCNCC2)C1 | -4.719
83 | COCC(=O)N1C[C@@H]2OCCN(Cc3c(C)noc3C)[C@@H]2C1 | -12.28
84 | COc1ccc(CC(=O)N2CCN(Cc3ccco3)C[C@@H]2C)cc1OC | 120.6
85 | O=C1CSC(c2ccsc2)c2sccc2N1 (centres undefined) | 0.8024
86 | COCCO[C@@H]1C[C@H]2CN(C(=O)c3ccc(C)nc3)CCN2C1 | -21.72
87 | CN(C)C(=O)N1CCC2(C1)CN(c1cccnc1)C(=O)CN2C (centres undefined) | 109.4
88 | O=C1[C@@H]2CCN(CC3CC3)C[C@@H]2OCCN1c1cccnc1 | -19.89
89 | COc1cccc(Cn2cc(C3=CCN(CC(=O)N(C)C)CC3)cn2)c1 | 105.2

Source: ChEMBL document CHEMBL3988442, “University of Dundee, Small-Polar-MMV Screening Library” (2021)
